Measured values: PubChem BioAssay
For some of these results: Potency and affinity values are given separately. Active and inactive are the calls of the source. Unless noted, the rule behind the calls is not given here.

Legend:
[1] = antimalarial activity against Dd2 strain (AID 2302;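 active = growth inhibition above 50% at the single 2 µM test dose, taken to imply half-maximal potency below 2 µM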;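 note: 0% = DMSO untreated growth and 100% = chloroquine plus artemisinin killed control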); conditions: P. falciparum Dd2 in RBCs, LDH growth readout, 72 h; at 2 µM; stronger effect = higher value
[2] = human hepatoma cell viability loss – ATP luminescence, cytotoxicity control for P. falciparum antimalarial project, primary screen (AID 2303;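 active = inhibition above 50%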;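 note: 0% = DMSO wells and 100% = digitonin-killed cells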); conditions: HepG2 viability, 24-48 h, at 10 µM, stronger effect = higher value
[3] = molecular target: L-lactate dehydrogenase (Plasmodium falciparum (isolate CDC / Honduras)) (UniProt Q27743); experiment: PfLDH activity inhibition – cell lysate, 3D7 strain, counter-screen for P. falciparum growth inhibition project (AID 2304);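 note: 0% = vehicle and 100% = reference inhibitor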; conditions: P. falciparum 3D7 crude extract, LDH APAD/NBT absorbance; at 2 µM; stronger effect = higher value
[4] = inhibition of 3D7 malaria parasite growth – strain 3D7 (AID 2306);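 note: 0% = DMSO wells and 100% = chloroquine plus artemisinin control wells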; conditions: P. falciparum 3D7 erythrocytic growth, LDH absorbance, 72 h; at 2 µM; stronger effect = higher value
[5] = molecular target: Calcium-dependent protein kinase 1 (Plasmodium falciparum (isolate 3D7)) (UniProt P62344); experiment: PfCDPK1 kinase inhibitors, biochemical, TCAMS library (AID 1159585; cut-off not given, nearly all actives have IC50 up to about 0.98 µM;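 note: inhibitors leave more ATP so luminescence rises with inhibition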); conditions: recombinant PfCDPK1, Kinase-Glo ATP depletion luminescence
[6] = molecular target: Plasmodium falciparum protein kinase 6 (PK6, PF3D7_1337100) (UniProt Q8IDW1); experiment: PfPK6 kinase inhibitors, biochemical, TCAMS library (AID 1159586); conditions: recombinant PfPK6, Kinase-Glo ATP depletion luminescence
[7] = molecular target: Protein kinase 7 (PK7), Plasmodium falciparum 3D7 (PF3D7_0213400) (UniProt Q7YTF7); experiment: inhibition of Plasmodium PK7 catalytic activity – biochemical, TCAMS antimalarial set, Kinase-Glo luminescence (AID 1159587); conditions: recombinant PfPK7, Kinase-Glo ATP depletion luminescence
[8] = molecular target: Calcium-dependent protein kinase 4 (Plasmodium falciparum (isolate 3D7)) (UniProt Q8IBS5); experiment: PfCDPK4 kinase inhibitors, biochemical, TCAMS library (AID 1159588; cut-off not given, nearly all actives have IC50 up to about 0.91 µM); conditions: recombinant PfCDPK4, Kinase-Glo ATP depletion luminescence
Sequence of Calcium-dependent protein kinase 4 (Plasmodium falciparum (isolate 3D7)) (Q8IBS5 whole entry, looked up): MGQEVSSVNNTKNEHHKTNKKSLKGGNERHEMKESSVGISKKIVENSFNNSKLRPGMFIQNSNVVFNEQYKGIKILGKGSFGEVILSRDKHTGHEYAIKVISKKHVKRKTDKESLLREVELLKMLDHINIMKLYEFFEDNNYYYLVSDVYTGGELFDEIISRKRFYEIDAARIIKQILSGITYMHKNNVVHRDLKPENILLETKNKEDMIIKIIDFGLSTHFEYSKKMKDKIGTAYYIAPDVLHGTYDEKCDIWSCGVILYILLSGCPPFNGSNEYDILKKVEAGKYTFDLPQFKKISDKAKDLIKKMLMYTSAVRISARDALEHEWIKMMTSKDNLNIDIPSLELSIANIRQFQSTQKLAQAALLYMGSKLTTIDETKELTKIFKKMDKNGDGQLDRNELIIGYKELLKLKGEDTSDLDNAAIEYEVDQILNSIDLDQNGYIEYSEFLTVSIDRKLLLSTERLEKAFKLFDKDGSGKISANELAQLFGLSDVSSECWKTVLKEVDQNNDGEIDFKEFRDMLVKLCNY

Sequence of L-lactate dehydrogenase (Plasmodium falciparum (isolate CDC / Honduras)) (Q27743 whole entry, looked up): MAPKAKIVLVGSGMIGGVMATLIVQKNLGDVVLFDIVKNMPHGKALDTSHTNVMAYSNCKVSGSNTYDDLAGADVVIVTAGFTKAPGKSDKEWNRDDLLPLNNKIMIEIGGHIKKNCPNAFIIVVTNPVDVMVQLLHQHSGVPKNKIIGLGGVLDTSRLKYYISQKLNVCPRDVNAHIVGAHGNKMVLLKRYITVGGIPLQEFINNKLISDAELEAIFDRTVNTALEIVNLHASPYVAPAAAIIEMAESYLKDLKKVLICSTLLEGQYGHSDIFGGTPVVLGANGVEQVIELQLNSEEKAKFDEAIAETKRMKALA
Sequence of Plasmodium falciparum protein kinase 6 (PK6, PF3D7_1337100) (Q8IDW1 1-305): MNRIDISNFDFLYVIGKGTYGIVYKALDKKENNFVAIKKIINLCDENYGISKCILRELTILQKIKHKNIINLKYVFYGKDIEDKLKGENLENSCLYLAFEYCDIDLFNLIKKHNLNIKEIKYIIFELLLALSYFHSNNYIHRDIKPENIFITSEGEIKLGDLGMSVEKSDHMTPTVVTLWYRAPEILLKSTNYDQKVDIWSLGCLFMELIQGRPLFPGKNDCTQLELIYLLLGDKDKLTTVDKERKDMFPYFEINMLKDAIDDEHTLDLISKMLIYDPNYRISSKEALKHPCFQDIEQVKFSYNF
Sequence of Calcium-dependent protein kinase 1 (Plasmodium falciparum (isolate 3D7)) (P62344 whole entry, looked up): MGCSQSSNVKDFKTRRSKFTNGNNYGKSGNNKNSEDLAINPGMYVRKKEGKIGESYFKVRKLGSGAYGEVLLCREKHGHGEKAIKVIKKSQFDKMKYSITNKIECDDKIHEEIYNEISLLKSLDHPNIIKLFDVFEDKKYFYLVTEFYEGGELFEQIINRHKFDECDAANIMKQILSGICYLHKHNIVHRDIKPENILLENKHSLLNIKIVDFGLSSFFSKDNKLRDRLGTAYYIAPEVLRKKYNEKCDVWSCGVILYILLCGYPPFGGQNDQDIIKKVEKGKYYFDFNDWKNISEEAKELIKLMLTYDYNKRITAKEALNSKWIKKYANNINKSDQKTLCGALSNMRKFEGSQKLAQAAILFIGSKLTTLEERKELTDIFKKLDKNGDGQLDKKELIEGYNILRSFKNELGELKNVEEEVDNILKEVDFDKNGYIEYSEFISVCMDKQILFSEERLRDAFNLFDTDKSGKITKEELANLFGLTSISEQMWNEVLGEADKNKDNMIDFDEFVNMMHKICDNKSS
Sequence of Protein kinase 7 (PK7), Plasmodium falciparum 3D7 (PF3D7_0213400) (Q7YTF7 1-343): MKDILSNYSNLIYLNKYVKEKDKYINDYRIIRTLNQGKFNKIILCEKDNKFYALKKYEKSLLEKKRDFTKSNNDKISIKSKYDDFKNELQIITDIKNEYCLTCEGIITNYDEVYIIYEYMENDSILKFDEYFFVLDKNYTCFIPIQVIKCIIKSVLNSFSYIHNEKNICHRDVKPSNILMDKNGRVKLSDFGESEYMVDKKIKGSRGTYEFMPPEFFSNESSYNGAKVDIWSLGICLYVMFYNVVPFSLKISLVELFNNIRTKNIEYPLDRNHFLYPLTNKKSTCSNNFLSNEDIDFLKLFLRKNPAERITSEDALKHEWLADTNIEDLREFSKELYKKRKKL

Oc1ccc2[nH]cc(C3CCN(CCCCCCCCCN4CCC(c5c[nH]c6ccc(O)cc56)CC4)CC3)c2c1
active: growth inhibition [4] 101%
inactive: growth inhibition [1] 2% | inhibition [2] 22% | inhibition [3] -5% | outcome [5] | outcome [6] | outcome [7] | outcome [8]

CC(C)(C)c1ccc(-c2cc3c(ccc4nc(N)nc(N)c43)[nH]2)cc1
active: growth inhibition [1] 100% | inhibition [2] 100% | growth inhibition [4] 101%
inactive: inhibition [3] 5% | outcome [5] | outcome [6] | outcome [7] | outcome [8]

CC1(C)N=C(N)NC(Nc2ccc(F)c(F)c2)=N1
inactive: growth inhibition [1] 1% | inhibition [3] -10% | outcome [5] | outcome [6] | outcome [7] | outcome [8]
active: inhibition [2] 59% | growth inhibition [4] 91%

CC(C)(CNC(=O)/C=C/c1ccc(Cl)c(Cl)c1)CNc1cc(=O)c2ccccc2[nH]1
inactive: growth inhibition [1] 29% | inhibition [2] -4% | inhibition [3] 0% | outcome [5] | outcome [6] | outcome [7] | outcome [8]
active: growth inhibition [4] 96%

COc1cc(OCCCN(C)Cc2ccc(OC)c(OC)c2)ccc1NC(=O)c1cccc2c(=O)c3cccc(F)c3[nH]c12
active: growth inhibition [1] 62% | growth inhibition [4] 94%
inactive: inhibition [2] 10% | inhibition [3] -5% | outcome [5] | outcome [6] | outcome [7] | outcome [8]

CC1(C)N=C(N)N=C(N)N1OCc1ccc(-c2ccccc2)cc1
inactive: inhibition [3] -6% | outcome [5] | outcome [6] | outcome [7] | outcome [8]
active: growth inhibition [1] 97% | inhibition [2] 64% | growth inhibition [4] 95%

O=C(NC1CCCCN(Cc2ccccc2O)C1)c1cccc(C(F)(F)F)c1 (stereo not drawn)
inactive: inhibition [2] -4% | inhibition [3] -6% | outcome [5] | outcome [6] | outcome [7] | outcome [8]
active: growth inhibition [1] 64% | growth inhibition [4] 93%

O=C(c1cc(-c2ccco2)[nH]n1)N1CCN(S(=O)(=O)c2ccc(Br)cc2)CC1
inactive: inhibition [2] 1% | inhibition [3] -5% | outcome [5] | outcome [6] | outcome [7] | outcome [8]
active: growth inhibition [1] 90% | growth inhibition [4] 95%

O=C(CCC1CCCC1)N(Cc1ccc(-c2ccc(CNCCc3ccccn3)cc2)cc1)CC1CCCCN1 (stereo not drawn)
active: growth inhibition [1] 69% | growth inhibition [4] 95%
inactive: inhibition [2] 32% | inhibition [3] 0% | outcome [5] | outcome [6] | outcome [7] | outcome [8]

COc1cccc2c(NN=Cc3cccc(Cl)c3)cc(C)nc12
inactive: inhibition [2] 3% | inhibition [3] 2% | outcome [5] | outcome [6] | outcome [7] | outcome [8]
active: growth inhibition [1] 75% | growth inhibition [4] 101%

Cc1[nH]c(C)c(-c2ccc(OCc3ccc(F)cc3)cc2)c(=O)c1Cl
inactive: inhibition [2] -10% | inhibition [3] -1% | outcome [5] | outcome [6] | outcome [7] | outcome [8]
active: growth inhibition [1] 96% | growth inhibition [4] 95%

Cn1nc(-c2cccc(CNC3CCc4ccccc43)c2)c2cnc(NCCCN3CCCC3)nc21 (stereo not drawn)
inactive: growth inhibition [1] 15% | inhibition [2] 29% | inhibition [3] -2% | outcome [5] | outcome [6] | outcome [7] | outcome [8]
active: growth inhibition [4] 99%

Cc1cc(C(=O)CSc2nc3ccccc3n2-c2ccccc2)c(C)n1C1CCS(=O)(=O)C1 (stereo not drawn)
inactive: growth inhibition [1] -3% | inhibition [2] -18% | inhibition [3] 0% | outcome [5] | outcome [6] | outcome [7] | outcome [8]
active: growth inhibition [4] 92%

CCCOC(=O)c1ccc(OCCCON2C(N)=NC(N)=NC2(C)C)cc1
inactive: inhibition [3] 6% | outcome [5] | outcome [6] | outcome [7] | outcome [8]
active: growth inhibition [1] 97% | inhibition [2] 61% | growth inhibition [4] 95%

Cc1cc(=O)[nH]c(NC#N)n1
active: growth inhibition [4] 99%
inactive: growth inhibition [1] 3% | inhibition [2] 8% | inhibition [3] 0% | outcome [5] | outcome [6] | outcome [7] | outcome [8]

NC(=O)Nc1ccc2cn[nH]c2c1
inactive: growth inhibition [1] -2% | inhibition [2] 4% | inhibition [3] -3% | outcome [5] | outcome [6] | outcome [7] | outcome [8]
active: growth inhibition [4] 97%

O=C(Nc1cccc(CN2CCCN(CC3CC3)CC2)c1)c1ccc(-c2ccccc2)cc1
inactive: growth inhibition [1] 5% | inhibition [2] 15% | inhibition [3] 6% | outcome [5] | outcome [6] | outcome [7] | outcome [8]
active: growth inhibition [4] 96%

O=C(Cn1c(CCc2cccc(F)c2F)cc(=O)c2ccccc21)N(CCN1CCCC1)Cc1ccc(-c2ccc(C(F)(F)F)cc2)cc1
active: growth inhibition [1] 57% | inhibition [2] 89% | growth inhibition [4] 99%
inactive: inhibition [3] -2% | outcome [5] | outcome [6] | outcome [7] | outcome [8]

Cc1ccc(C(C)C)c(Oc2ccc3nc(N)nc(N)c3c2)c1
active: inhibition [2] 61% | growth inhibition [4] 96%
inactive: growth inhibition [1] 33% | inhibition [3] 2% | outcome [5] | outcome [6] | outcome [7] | outcome [8]

Cc1cccc2[nH]c(C3CCN(CC4CCN(C(=O)/C=C/c5ccc(Cl)c(Cl)c5)CC4)CC3)nc12
active: growth inhibition [1] 79% | growth inhibition [4] 100%
inactive: inhibition [2] 46% | inhibition [3] 0% | outcome [5] | outcome [6] | outcome [7] | outcome [8]

Cc1noc(C)c1-c1cccc(CNCc2cccc(-c3ccc(-c4nc5ccccc5[nH]4)s3)c2)c1
inactive: growth inhibition [1] 29% | inhibition [2] 24% | inhibition [3] -1% | outcome [5] | outcome [6] | outcome [7] | outcome [8]
active: growth inhibition [4] 101%

CCN(CC)CCCCCNc1c2ccc(Cl)cc2nc2ccc(OC)cc12
active: growth inhibition [1] 99% | inhibition [2] 96% | growth inhibition [4] 99%
inactive: inhibition [3] 4% | outcome [5] | outcome [6] | outcome [7] | outcome [8]

O=c1cc(NCCCNCc2ccccc2-c2ccccc2)[nH]c2ccccc12
active: growth inhibition [4] 88%
inactive: growth inhibition [1] 46% | inhibition [2] 0% | inhibition [3] -1% | outcome [5] | outcome [6] | outcome [7] | outcome [8]

OC(CNCCc1ccccc1)Cn1c2ccc(Cl)cc2c2cc(Cl)ccc21 (stereo not drawn)
active: growth inhibition [1] 96% | inhibition [2] 53% | growth inhibition [4] 98%
inactive: inhibition [3] 8% | outcome [5] | outcome [6] | outcome [7] | outcome [8]

CN(C)CCOc1cccc(NC(=O)Nc2ccc(-c3ccccc3)cc2)c1
active: growth inhibition [4] 90%
inactive: growth inhibition [1] 16% | inhibition [2] 11% | inhibition [3] -1% | outcome [5] | outcome [6] | outcome [7] | outcome [8]

CCOc1cc(CC)ccc1C1CCN(CCCCNC(=O)c2ccc(NC(=O)c3ccc(C#N)cc3)cc2)CC1
active: growth inhibition [1] 50% | inhibition [2] 55% | growth inhibition [4] 91%
inactive: inhibition [3] -1% | outcome [5] | outcome [6] | outcome [7] | outcome [8]

CS(=O)(=O)Nc1ccc2[nH]cc(C3CCN(CCCCCNC(=O)/C=C/c4ccc(Cl)c(Cl)c4)CC3)c2c1
active: growth inhibition [4] 101%
inactive: growth inhibition [1] 0% | inhibition [2] 1% | inhibition [3] 5% | outcome [5] | outcome [6] | outcome [7] | outcome [8]

CC(C)CNCc1ccc(-c2cccc(CNC3CCN(Cc4ccccc4)CC3)c2)cc1
inactive: inhibition [2] 34% | inhibition [3] -9% | outcome [5] | outcome [6] | outcome [7] | outcome [8]
active: growth inhibition [1] 100% | growth inhibition [4] 101%

O=C(Nc1ccccc1)N1CCC(CN2CCOC(c3ccccc3)(c3ccccc3)C2)CC1
active: growth inhibition [1] 98% | growth inhibition [4] 96%
inactive: inhibition [2] 10% | inhibition [3] 2% | outcome [5] | outcome [6] | outcome [7] | outcome [8]

CCc1c(C)nc(-n2nc(C)cc2NC(=O)CCc2ccccc2)[nH]c1=O
active: growth inhibition [1] 97% | growth inhibition [4] 97%
inactive: inhibition [2] 48% | inhibition [3] -1% | outcome [5] | outcome [6] | outcome [7] | outcome [8]

CCCN1CCC=C(c2cccc(Nc3nccc(Nc4cc(OC)ccc4C)n3)c2)C1
active: growth inhibition [4] 88%
inactive: growth inhibition [1] 35% | inhibition [2] 15% | inhibition [3] -1% | outcome [5] | outcome [6] | outcome [7] | outcome [8]

CCN(CC)C(=O)C1CCN(C(C(=O)N2CCN(CC(=O)N3CCCC3)CC2)c2cc3ccccc3o2)CC1 (stereo not drawn)
inactive: growth inhibition [1] 4% | inhibition [2] -11% | inhibition [3] -7% | outcome [5] | outcome [6] | outcome [7] | outcome [8]
active: growth inhibition [4] 98%

O=C([C@@H]1CCCCN1c1ccc([N+](=O)[O-])c2ccccc12)N1CCN(c2ncccn2)CC1
inactive: growth inhibition [1] 5% | inhibition [3] 5% | outcome [5] | outcome [6] | outcome [7] | outcome [8]
active: inhibition [2] 50% | growth inhibition [4] 97%

CC(C)(C)OC(=O)C1CCCN(Cc2ccc(-c3cccc(-c4nc5ccccc5[nH]4)c3)cc2)C1 (stereo not drawn)
active: growth inhibition [4] 93%
inactive: growth inhibition [1] 27% | inhibition [2] 37% | inhibition [3] 4% | outcome [5] | outcome [6] | outcome [7] | outcome [8]

CCc1nc(N)nc(N)c1-c1cccc(Cl)c1
inactive: growth inhibition [1] 1% | inhibition [3] 2% | outcome [5] | outcome [6] | outcome [7] | outcome [8]
active: inhibition [2] 60% | growth inhibition [4] 94%

CN(C)CCNC(=O)c1ccc2c(c1)n(C1CCN(S(=O)(=O)c3ccc(-c4ccccc4)cc3)CC1)c(=O)n2CC1CCCCC1
active: growth inhibition [1] 66% | growth inhibition [4] 100%
inactive: inhibition [2] 47% | inhibition [3] -2% | outcome [5] | outcome [6] | outcome [7] | outcome [8]

CCOC(=O)NOC(C(=O)O)c1ccccc1 (stereo not drawn)
inactive: growth inhibition [1] 17% | inhibition [2] 4% | inhibition [3] -1% | outcome [5] | outcome [6] | outcome [7] | outcome [8]
active: growth inhibition [4] 99%

O=C(/C=C/c1ccc(Cl)c(Cl)c1)NCCCCCN1CCC(NC(=S)Nc2cccc(Cl)c2)CC1
inactive: growth inhibition [1] 43% | inhibition [2] 24% | inhibition [3] 4% | outcome [5] | outcome [6] | outcome [7] | outcome [8]
active: growth inhibition [4] 99%

O=C(NCc1cccc2ccccc12)C1CCCN(C(=O)c2ccc(O)c(-c3ccc(Cl)c(Cl)c3)c2)C1 (stereo not drawn)
inactive: growth inhibition [1] 23% | inhibition [2] 1% | inhibition [3] -5% | outcome [5] | outcome [6] | outcome [7] | outcome [8]
active: growth inhibition [4] 92%

CCOc1cc(C(=O)N[C@@H](Cc2ccccc2)[C@H](O)CNCc2cc(OC)cc(OC)c2)cc(N2CCCCS2(=O)=O)c1
active: growth inhibition [1] 98% | growth inhibition [4] 100%
inactive: inhibition [2] -2% | inhibition [3] 5% | outcome [5] | outcome [6] | outcome [7] | outcome [8]

c1ccc(Oc2ccc(Nc3ccnc4cc(-c5csc(CN6CCCCC6)n5)ccc34)cc2)nc1
active: growth inhibition [1] 95% | growth inhibition [4] 100%
inactive: inhibition [2] 22% | inhibition [3] -7% | outcome [5] | outcome [6] | outcome [7] | outcome [8]
